TLR9-MyD88 block = TLR9-MyD88 interaction inhibition; AID 504734; 340,000 tested, 0.21% active; Q9NR96+Q99836; inhibition, % at 4.98 µM; CHO BLA complementation TLR9-MyD88, CCF4 FRET ratio;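 active = inhibition above the mean over all tested compounds plus 3 SD, cut at about 21% in these data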;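 also: 0% = DMSO only wells and 100% = clavulanate BLA inhibitor control wells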
IDE inh = inhibitors of human insulin-degrading enzyme in cells | P14735 | HEK cells, FAbetaB cleavage, fluorescence polarization | inhibition, % at 5.59 µM | 320,000 tested, 0.41% active;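 active = percent inhibition above the average of all tested compounds plus 3 SD, set per screening campaign, cut at about 16% in these data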;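 also: IDE supplied by intact live HEK cells; FP after avidin binding of uncleaved biotin substrate so inhibition keeps polarization high; 0% = DMSO wells and 100% = 60 µM reference IDE inhibitor Ii1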
Target sequence (P14735 whole entry, looked up): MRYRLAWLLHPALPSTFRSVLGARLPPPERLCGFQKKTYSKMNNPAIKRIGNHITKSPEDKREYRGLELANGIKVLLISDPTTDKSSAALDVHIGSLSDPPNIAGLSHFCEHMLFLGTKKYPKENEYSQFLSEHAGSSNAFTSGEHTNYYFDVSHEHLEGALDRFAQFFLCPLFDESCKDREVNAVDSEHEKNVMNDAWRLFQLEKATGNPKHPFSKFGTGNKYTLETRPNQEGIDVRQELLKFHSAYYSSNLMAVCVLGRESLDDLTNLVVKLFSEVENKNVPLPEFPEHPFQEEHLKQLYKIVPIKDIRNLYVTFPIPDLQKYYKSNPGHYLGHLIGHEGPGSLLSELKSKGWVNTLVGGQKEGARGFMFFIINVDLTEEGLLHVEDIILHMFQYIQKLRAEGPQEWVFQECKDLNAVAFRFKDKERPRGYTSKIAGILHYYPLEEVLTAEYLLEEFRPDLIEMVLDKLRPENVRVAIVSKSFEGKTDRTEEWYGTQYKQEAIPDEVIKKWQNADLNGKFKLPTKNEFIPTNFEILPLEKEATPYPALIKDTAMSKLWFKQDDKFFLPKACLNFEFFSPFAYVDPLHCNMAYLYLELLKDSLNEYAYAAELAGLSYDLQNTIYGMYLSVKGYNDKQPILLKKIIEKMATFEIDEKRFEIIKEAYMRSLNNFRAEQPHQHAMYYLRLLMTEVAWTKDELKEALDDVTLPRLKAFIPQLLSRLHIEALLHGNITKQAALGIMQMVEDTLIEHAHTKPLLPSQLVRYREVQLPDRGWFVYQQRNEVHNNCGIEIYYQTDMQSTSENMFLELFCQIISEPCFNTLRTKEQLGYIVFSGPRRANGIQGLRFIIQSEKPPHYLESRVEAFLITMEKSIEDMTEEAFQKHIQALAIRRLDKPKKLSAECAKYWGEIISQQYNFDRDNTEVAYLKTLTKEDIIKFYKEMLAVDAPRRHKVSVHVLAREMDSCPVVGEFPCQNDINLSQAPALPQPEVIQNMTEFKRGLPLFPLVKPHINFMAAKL
NOD2-RIPK2 inh = NOD2-RIPK2 protein interaction inhibition | O43353 | CHO BLA complementation NOD2-RIPK2, CCF4 ratio | inhibition, % at 4.98 µM | 360,000 tested, 0.38% active; in the data active = inhibition above about 21%;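 also: 0% = vehicle only and 100% = reference blocker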
TLR4-MyD88 BLA = blocks binding of human TLR4 to MyD88; HeLa CL3-4 TLR4/MyD88 BLA complementation, FRET ratio; inhibition, % at 8.4 µM; 200,000 tested, 0.18% active; AID 861; in the data active = inhibition above about 25%;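 also: 0% = vehicle and 100% = reference inhibitor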
IDE cell activ = IDE (human) activation, cell-based | 340,000 tested, 0.073% active | HEK cells, FAbeta-B cleavage, fluorescence polarization; 0% vehicle, 100% cell-free pure enzyme wells | activation, % at 5.96 µM | AID 493087;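 active = activation above the mean of all tested compounds plus 3 SD, set per screening campaign, cut at about 17% in these data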
IDE inh confirm = cellular human IDE inhibition, confirmation | shares compounds with IDE inh | HEK cells, FAbetaB cleavage, fluorescence polarization | 1,200 tested, 51% active | inhibition, % at 5.59 µM;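 active = mean inhibition across triplicate wells above the cutoff set by the earlier primary insulin-degrading enzyme screen, cut at about 16% in these data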;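 also: 0% = DMSO wells and 100% = 60 µM reference IDE inhibitor Ii1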
HEK cytotox = HEK cell cytotoxicity, counter-screen for IDE inhibitors; inhibition, % at 5.59 µM; 1,200 tested, 28% active; shares compounds with IDE inh; HEK293 cytotoxicity, ATP luminescence; in the data active = inhibition above about 22%;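 also: 0% = vehicle wells and 100% = reference cytotoxic drug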
* hit, by the source's call; . = no result shown. Compounds with a hit are over-represented: about 0.87% of the library has one in this group of screens.

SMILES	TLR9-MyD88 block	IDE inh	NOD2-RIPK2 inh	TLR4-MyD88 BLA	IDE cell activ	IDE inh confirm	HEK cytotox
O=C(NCC(=O)N(Cc1ccccc1)C(C(=O)NCC1CCCO1)c1ccccc1)c1ccco1 (configuration not stated)	1.2	1.4	-5.7	.	-0.7	.	.
CCOC(=O)CN1C(=O)S/C(=C/c2ccc(N3CCCCC3)o2)C1=O	-2.2	19.1*	-6.9	2.4	-37.8	69.5*	7.4
CCc1nc2ccc(C(=O)Nc3cccc(OC)c3)cn2c1N(C)CCCc1ccccc1	.	.	-20.6	.	.	.	.
O=C(c1cccn2c(=O)c3ccccc3nc12)N1CCN(Cc2ccc3c(c2)OCO3)CC1	8.8	11.7	11.7	18.7	-26.4	.	.
COc1ccccc1-n1c(SCC(=O)Nc2ccccc2F)nc2[nH]ncc2c1=O	-5.5	6.0	-1.8	-17.5	-26.2	.	.
O=C1CC2CCCN2C=C1I (configuration not stated)	-10.1	1.1	4.0	.	2.4	.	.
COc1ccc(-c2csc(NC(=O)c3cc(C)oc3C)n2)cc1OC	-6.2	16.5*	-5.1	.	-12.3	13.0	21.3
Cc1nc(Nc2nc(CSc3nc4ccccc4[nH]3)cc(=O)[nH]2)nc2ccccc12	-6.1	44.5*	-36.5	3.0	-38.4	10.0	42.0*
CCOC(=O)C=C(C(=O)OCC)C(=O)OCC	-1.6	.	-8.7	3.5	-4.8	.	.
Cn1c(=O)c(N)c2c3c(c(Br)ccc31)C(=O)c1ccccc1-2	-0.7	8.3	8.7	.	-5.3	.	.
O=c1c2c([nH]n1-c1ccccc1)CCSC2	-1.3	3.9	0.8	.	-1.4	.	.
CCOC(=O)C1=CCN(S(=O)(=O)c2cccc(Cl)c2)C1c1ccc(F)cc1 (configuration not stated)	.	.	-3.7	.	.	.	.
O=C(N/N=C/c1cccc(O)c1)c1ccc(COc2ccc3c(c2)CCC3)o1	-6.2	18.2*	3.1	-11.9	-2.9	2.9	8.2
Cc1cccc(NC(=O)c2sc3nc(-c4ccccc4)cn3c2C)n1	-6.6	17.5*	-5.2	0.3	-11.1	10.8	29.4*
COc1ccc(C=C(c2nc3ccccc3s2)c2nc3ccccc3s2)cc1O	-4.4	3.2	8.2	-11.0	-3.6	.	.
Cc1ccc(-c2cc(C(=O)Nc3ccc(S(=O)(=O)N4CC(C)OC(C)C4)cc3)[nH]n2)c(O)c1 (configuration not stated)	2.8	19.8*	-14.1	.	-15.8	8.1	31.8*
S=c1nccc(-c2cccs2)[nH]1	1.2	19.7*	-16.0	2.9	-16.3	4.2	11.5
Cc1ccc(N2C(=O)c3cccc4c([N+](=O)[O-])ccc(c34)C2=O)c2cccnc12	8.5	0.8	13.4	.	4.5	.	.
CCn1c(CNC(=O)C2CCCCC2)cc2cc(C)ccc21	3.1	.	-1.7	.	3.7	.	.
COc1ccc(/C=C2\COc3ccccc3C2=O)cc1OC	-15.5	-0.8	6.1	-5.7	-2.6	.	.
C[C@@H]1C=C(C(=O)NCc2nc3ccccc3[nH]2)O[C@H](OCCCCO)C1	-8.3	17.0*	-4.3	.	-4.5	3.0	13.3
Cc1ccc(C)c(NC(=O)C2CCCN(S(=O)(=O)c3c(C)nn(C)c3C)C2)c1 (configuration not stated)	-2.1	7.7	-8.2	.	1.7	.	.
CN(C)c1ccc2c3c(cccc13)C(=O)N(c1ccccc1)C2=O	.	7.9	.	1.6	.	.	.
O=C(c1cccn2c(=O)c3cc(Cl)ccc3nc12)N1CCN(Cc2ccc3c(c2)OCO3)CC1	8.8	30.8*	16.7	-5.3	-39.0	15.6	13.5
c1ccc(Cn2ncc3c(NCc4ccco4)ncnc32)cc1	-15.2	17.9*	13.5	-4.4	-11.2	9.8	12.1
SMILES	TLR9-MyD88 block	IDE inh	NOD2-RIPK2 inh	TLR4-MyD88 BLA	IDE cell activ	IDE inh confirm	HEK cytotox
Cc1cccc(N2C(=O)c3cccc4c(N(C)CCO)ccc(c34)C2=O)c1	2.2	79.3*	18.2	9.7	-72.2	109.8*	13.4
Oc1[nH]c(=S)sc1/C=C1\C(c2ccccc2)=Nc2ccccc21	6.5	17.8*	-3.1	-7.6	-14.1	14.5	9.0
Cc1ccc(NC(=O)CN(C)C(=O)Cc2ccc(Cl)c(Cl)c2)cc1	-5.7	0.4	-6.5	.	-3.8	.	.
O=C(CCC(=O)Nc1ccccc1Cl)NNC(=O)Nc1cccc([N+](=O)[O-])c1	-3.8	-2.1	-10.6	.	0.4	.	.
C=CCNc1ncnc2c1[nH]c1ccc(Cl)cc12	-2.7	29.6*	0.4	-7.0	-29.8	13.3	46.5*
COCC(=O)Nc1ccc2c(c1)[C@@H]1C[C@H](CC(=O)NCc3cccc(F)c3)O[C@@H](CO)[C@@H]1O2	12.6	.	-5.2	.	.	.	.
COc1cc(C=C(c2nc3ccccc3s2)c2nc3ccccc3s2)ccc1O	6.3	27.0*	5.8	6.4	-43.5	58.5*	12.9
CCCCCCNC(=O)N[C@H](C(=O)NCCC[C@H]1CN2C(=NC[C@H]2C)N1CCC(c1ccccc1)c1ccccc1)C(C)O (some centres not stated)	0.7	16.4*	.	.	-16.5	5.2	37.7*
C=CCNc1ncnc2c1[nH]c1ccccc12	6.9	5.2	-21.1	4.4	4.8	.	.
CCCNC(=O)Cn1c(=O)/c(=C\c2ccc(-c3ccc([N+](=O)[O-])cc3)o2)s/c1=C\C(=O)C(C)(C)C	-8.8	20.5*	2.7	0.2	-1.5	77.3*	18.2
CCN(Cc1ccccc1)C(=O)c1cc(S(=O)(=O)N2CCOCC2)cn1C	-1.9	-3.0	-5.3	.	-1.6	.	.
CCOc1ccccc1-n1c(SCC(N)=O)nnc1-c1cccnc1	-2.0	16.5*	3.9	12.1	-33.2	12.6	8.9
CNc1ncnc2c1ncn2[C@H]1CN(Cc2ccco2)C[C@@H](CO)O1	.	.	-6.7	.	.	.	.
CCN1CCc2c(sc(NC(=S)NC(=O)c3ccccc3)c2C#N)C1	2.8	25.7*	-4.8	-9.7	-7.4	3.7	16.2
O=c1[nH]c(Nc2ccccc2)cc2ccccc12	1.5	19.0*	-4.0	-14.4	-16.7	-0.2	11.7
Cc1ccc(C(C(=O)NCC2CCCO2)N(Cc2ccccc2)C(=O)c2ccc(-c3ccccc3)[nH]2)o1 (configuration not stated)	-5.8	20.6*	-3.8	1.9	-13.2	7.0	12.8
Cc1ccc(-c2c(C(=O)N/N=C/c3cccc(Cl)c3)nnn2-c2nonc2N)cc1	-0.2	53.0*	14.0	.	-42.0	44.6*	9.7
CCOC(=O)c1sc2nc(C)cc(-c3ccccc3)c2c1N	10.5	4.8	16.1	8.5	0.1	.	.
N#Cc1c(NC(=S)NC(=O)c2ccccc2)sc2c1CCC2	-0.3	6.5	-2.6	-12.1	-17.3	.	.
CCOC(=O)c1c(C)n(-c2ccc(C)cc2)c2ccc(OCC(O)CNCC3CCCO3)cc12 (configuration not stated)	-2.2	16.8*	5.3	-11.7	-9.6	7.3	13.3
CCN1C(=O)/C(=C/C=C2\N(CC)c3cc(S(=O)(=O)N(C)C)ccc3N2c2ccccc2)SC1=S	6.5	18.1*	-0.5	.	-36.5	73.9*	32.1*
CCOC(=O)c1c(C)n(-c2ccc(C)cc2)c2ccc(OCC(O)CNCCCO)cc12 (configuration not stated)	-2.9	17.0*	7.2	-11.4	-15.4	9.7	15.9

Screening results from PubChem BioAssay.
